Records with an inconclusive call do not appear. The source made the active and inactive calls. Unless noted, calls come from the whole dose curve; as a rule, active = well fitted curve in the direction sought with a large enough effect; inconclusive = small, poorly fitted or top-dose-only effect, or another doubt; inactive = no such curve, though single readings can be large; an effect the other way counts as inactive or inconclusive.
What was measured:
[1] = biological target: Lysosomal acid glucosylceramidase (Homo sapiens) (UniProt P04062); experiment: Glucocerebrosidase-p2 (AID 348; in the data active = potency below about 10 µM; note: potency is the fitted concentration of half-maximal effect); conditions: purified GBA, blue fluorogenic substrate, 40 min
Lysosomal acid glucosylceramidase (Homo sapiens), sequence (P04062 whole entry, looked up): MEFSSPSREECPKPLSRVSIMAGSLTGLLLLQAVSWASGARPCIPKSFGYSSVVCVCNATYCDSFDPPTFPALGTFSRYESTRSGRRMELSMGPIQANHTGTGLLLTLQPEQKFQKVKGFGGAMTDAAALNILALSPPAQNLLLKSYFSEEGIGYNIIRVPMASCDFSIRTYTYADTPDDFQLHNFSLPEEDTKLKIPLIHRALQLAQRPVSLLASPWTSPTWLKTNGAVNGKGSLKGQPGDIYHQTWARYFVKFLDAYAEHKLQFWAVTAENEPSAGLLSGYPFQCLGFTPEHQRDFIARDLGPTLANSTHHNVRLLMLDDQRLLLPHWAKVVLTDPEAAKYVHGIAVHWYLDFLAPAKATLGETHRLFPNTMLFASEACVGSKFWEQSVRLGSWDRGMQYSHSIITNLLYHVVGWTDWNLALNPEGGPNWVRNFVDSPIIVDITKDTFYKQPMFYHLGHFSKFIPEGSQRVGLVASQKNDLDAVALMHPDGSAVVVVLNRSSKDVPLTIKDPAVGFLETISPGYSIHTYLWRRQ
How it was run: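 Compounds titrated from 0.6 nM upwards against 0.2 nM enzyme in pH 5.9 citric acid/KH2PO4, taurocholate, tween-20; blue fluorogenic substrate 80 uM, 40 min room temperature, stopped and read Ex 365/Em 440 for AC50.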

[2] = AP1 Signaling Pathway (AID 357; active = well fitted curve in either direction with a large enough effect, not every such curve was filed as active; note: % is set by controls: 0 for no effect and ±100 for the full control effect); conditions: ME-180 AP-1-bla reporter, EGF-induced, beta-lactamase ratio, 5 h; at 7.69 µM (top of the series) unless noted
How it was run: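 Titration-series screen for positive or negative modulators of EC50 EGF-induced signaling in ME-180 cells carrying an AP-1-driven beta-lactamase reporter. After 5 hours at 37 degrees Celsius, CCF4 460nm/530nm emission ratio gave %Activity; AC50 values derived.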

[3] = biological target: Cytochrome P450 1A2 (Homo sapiens) (UniProt P05177); experiment: p450-cyp1a2 (AID 410; calls by dose curve; note: potency is the fitted concentration of half-maximal effect); conditions: recombinant CYP1A2, luciferin-ME demethylation, luminescence; series mostly up to 57 µM
Cytochrome P450 1A2 (Homo sapiens), sequence (P05177 whole entry, looked up): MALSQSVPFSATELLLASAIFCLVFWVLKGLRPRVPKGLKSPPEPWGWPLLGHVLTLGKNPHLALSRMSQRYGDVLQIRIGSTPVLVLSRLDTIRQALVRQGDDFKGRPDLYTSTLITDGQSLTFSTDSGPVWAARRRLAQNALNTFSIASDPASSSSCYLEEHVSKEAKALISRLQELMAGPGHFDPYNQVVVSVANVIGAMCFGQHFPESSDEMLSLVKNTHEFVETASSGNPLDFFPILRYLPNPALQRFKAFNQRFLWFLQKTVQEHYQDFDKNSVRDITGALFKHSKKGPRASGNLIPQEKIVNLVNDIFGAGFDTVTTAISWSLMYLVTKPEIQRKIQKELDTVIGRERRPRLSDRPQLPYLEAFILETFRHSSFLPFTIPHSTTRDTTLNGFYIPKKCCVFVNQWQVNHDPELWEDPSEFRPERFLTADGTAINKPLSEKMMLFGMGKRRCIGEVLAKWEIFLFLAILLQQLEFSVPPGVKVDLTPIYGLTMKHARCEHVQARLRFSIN
How it was run: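 Luminescent readout of luciferin formed from Luciferin-ME by human CYP1A2; data normalized against complete inhibition by 57 uM furafylline. Enzyme 20nM, substrate 100uM at Km, 100mM KPO4 buffer, 60 min reaction at room temperature.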

[4] = Stat Signaling Pathway (AID 446; active = well fitted curve in either direction with a large enough effect, not every such curve was filed as active;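 note: ME-180 cervical cancer cells given 40 pM IL-6 alongside compound; SIE-controlled beta-lactamase reporter measured as 460/530 nm FRET emission ratio; % is set by controls: 0 for no effect and ±100 for the full control effect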); conditions: ME-180 SIE beta-lactamase reporter, IL-6 stimulated, 5 h; at 7.69 µM (top of the series) unless noted
How it was run: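 Screening format detects activators and inhibitors alike: ME-180 SIE-bla cells stimulated at 40 pM IL-6 for 5 hrs with compound, then dual-emission beta-lactamase read at 405 nm excitation.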

[5] = biological target: Glucocorticoid receptor (Homo sapiens) (UniProt P04150); experiment: GR-GFP Redistribution (AID 450;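 active = compounds whose dose series gives a full or clear partial fitted curve of increased nuclear translocation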; note: potency is the fitted concentration of half-maximal effect); conditions: U2OS GR-GFP nuclear translocation, laser cytometry, 2 h
Glucocorticoid receptor (Homo sapiens), sequence (P04150 whole entry, looked up, the tested form may be a part): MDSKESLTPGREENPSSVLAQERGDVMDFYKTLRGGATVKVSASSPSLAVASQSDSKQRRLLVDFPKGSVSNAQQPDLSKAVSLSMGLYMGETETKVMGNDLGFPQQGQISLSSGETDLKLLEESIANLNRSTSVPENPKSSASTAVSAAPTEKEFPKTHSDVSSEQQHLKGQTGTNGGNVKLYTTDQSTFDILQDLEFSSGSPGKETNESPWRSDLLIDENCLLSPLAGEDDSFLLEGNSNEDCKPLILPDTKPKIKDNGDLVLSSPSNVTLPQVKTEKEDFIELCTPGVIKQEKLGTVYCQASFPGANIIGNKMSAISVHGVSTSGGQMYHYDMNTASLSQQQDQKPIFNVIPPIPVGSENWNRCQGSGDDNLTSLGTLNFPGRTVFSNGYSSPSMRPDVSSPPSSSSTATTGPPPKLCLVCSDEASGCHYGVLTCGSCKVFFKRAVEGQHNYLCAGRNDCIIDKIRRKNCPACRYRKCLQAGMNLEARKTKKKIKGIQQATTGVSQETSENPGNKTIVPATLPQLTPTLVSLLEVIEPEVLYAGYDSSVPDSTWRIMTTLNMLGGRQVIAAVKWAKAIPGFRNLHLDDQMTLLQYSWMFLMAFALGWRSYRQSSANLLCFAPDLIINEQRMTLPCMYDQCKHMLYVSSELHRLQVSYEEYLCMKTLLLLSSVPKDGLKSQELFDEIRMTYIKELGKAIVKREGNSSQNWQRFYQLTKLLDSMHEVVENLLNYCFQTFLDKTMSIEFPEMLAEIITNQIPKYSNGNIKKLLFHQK

[6] = biological target: Glucocorticoid receptor (Homo sapiens) (UniProt P04150); experiment: GR-EFC Redistribution (AID 451; calls by dose curve; note: potency is the fitted concentration of half-maximal effect); conditions: CHO-K1 GR-EFC translocation, beta-gal luminescence, 2 h
How it was run: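 Translocation of GR-ED fusion to nuclear EA restores b-gal, read by luminescence after 1 h room-temperature detection. Engineered CHO-K1 biosensor cells, 1,000/well, exposed 2 h at 37 C to titrations up to 46 uM final.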

[7] = biological target: Mitogen-activated protein kinase 10 (Mus musculus) (UniProt Q61831); experiment: JNK3 AlphaScreen Assay (AID 530; active = well fitted curve in either direction with a large enough effect, not every such curve was filed as active;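 note: kinase came from lysate of stimulated human HepG2 cells; signal reports phosphorylation of biotinylated GST-cJun 1-79 at Ser73 with 10 µM ATP; % is set by controls: 0 for no effect and ±100 for the full control effect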); conditions: JNK3 lysate, c-Jun phosphorylation; series mostly up to 57.1 µM
How it was run: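 Compound titrations were preincubated 15 minutes at room temperature with substrate, antibody and pre-activated JNK3-containing HepG2 lysate. Reactions were started with 10 uM ATP and stopped with EDTA-containing bead buffer for AlphaScreen detection.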

[8] = biological target: Cytochrome P450 3A4 (Homo sapiens) (UniProt P08684); experiment: qHTS Assay for Inhibitors and Substrates of Cytochrome P450 3A4 (AID 884); conditions: recombinant CYP3A4, Luciferin-PPXE luminescence; series mostly up to 57.1 µM; note: nearly all actives have a fitted effect of over 50% in size; note: potency is the fitted concentration of half-maximal effect
Cytochrome P450 3A4 (Homo sapiens), sequence (P08684 whole entry, looked up): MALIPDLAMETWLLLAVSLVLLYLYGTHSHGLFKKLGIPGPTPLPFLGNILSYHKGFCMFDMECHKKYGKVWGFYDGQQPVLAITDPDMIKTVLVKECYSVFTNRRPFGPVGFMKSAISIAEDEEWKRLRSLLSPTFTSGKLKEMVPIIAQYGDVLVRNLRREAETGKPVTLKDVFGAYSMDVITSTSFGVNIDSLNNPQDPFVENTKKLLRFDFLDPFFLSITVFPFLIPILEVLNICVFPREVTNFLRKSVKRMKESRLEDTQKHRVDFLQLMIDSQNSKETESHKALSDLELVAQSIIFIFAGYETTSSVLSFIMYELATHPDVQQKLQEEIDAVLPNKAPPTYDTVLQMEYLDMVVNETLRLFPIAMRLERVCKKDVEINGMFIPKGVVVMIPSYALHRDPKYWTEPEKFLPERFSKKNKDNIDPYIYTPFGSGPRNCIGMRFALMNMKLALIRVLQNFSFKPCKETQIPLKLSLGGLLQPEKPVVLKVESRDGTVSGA
How it was run: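 20 nM human CYP3A4 with 25 uM Luciferin-PPXE (at KM) in 200 mM KPO4, preincubated 10 min with compound; NADPH regeneration started a 60 min RT reaction. Luciferin detected by luminescence, normalized to 57 uM ketoconazole as full inhibition.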

[9] = biological target: Cytochrome P450 3A4 (Homo sapiens) (UniProt P08684); experiment: qHTS Assay for Activators of Cytochrome P450 3A4 (AID 885); conditions: recombinant CYP3A4, Luciferin-PPXE luminescence, 60 min; series mostly up to 57.1 µM; note: nearly all actives have a fitted effect of over 65% in size; note: potency is the fitted concentration of half-maximal effect
How it was run: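 Steps: enzyme/substrate mix dispensed; compound added, 10 min RT; NADPH regeneration solution added, 60 min RT; luciferin detection buffer stops reaction; 20 min later luminescence measured.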

[10] = biological target: Cytochrome P450 2D6 (Homo sapiens) (UniProt P10635); experiment: qHTS Assay for Inhibitors and Substrates of Cytochrome P450 2D6 (AID 891); conditions: recombinant CYP2D6, luciferin-ME EGE luminescence; series mostly up to 57.1 µM; note: potency is the fitted concentration of half-maximal effect; nearly all actives have a fitted effect of over 60% in size
Cytochrome P450 2D6 (Homo sapiens), sequence (P10635 whole entry, looked up): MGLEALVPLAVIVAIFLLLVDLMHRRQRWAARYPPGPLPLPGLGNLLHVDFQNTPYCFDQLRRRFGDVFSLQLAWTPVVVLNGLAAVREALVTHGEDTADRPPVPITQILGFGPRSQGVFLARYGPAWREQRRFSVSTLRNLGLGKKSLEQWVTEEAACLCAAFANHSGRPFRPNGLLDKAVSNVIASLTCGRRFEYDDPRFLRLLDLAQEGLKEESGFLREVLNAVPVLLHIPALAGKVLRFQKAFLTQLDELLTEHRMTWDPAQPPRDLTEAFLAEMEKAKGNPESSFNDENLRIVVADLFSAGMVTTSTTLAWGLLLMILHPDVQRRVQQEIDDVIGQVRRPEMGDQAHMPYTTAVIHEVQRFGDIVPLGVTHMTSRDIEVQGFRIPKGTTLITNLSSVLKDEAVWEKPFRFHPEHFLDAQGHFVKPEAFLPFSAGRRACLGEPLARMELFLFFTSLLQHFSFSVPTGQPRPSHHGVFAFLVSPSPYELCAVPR
How it was run: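 Human CYP2D6 (5 nM) with 30 uM Luciferin-ME EGE (at Km) in 100 mM KPO4, compound preincubated 10 min, then NADPH regeneration system for 60 min at room temperature. Luciferin read by luminescence; normalized to 1.43 uM quinidine.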

[11] = biological target: Dual specificity protein kinase CLK4 (Homo sapiens) (UniProt Q9HAZ1); experiment: qHTS Assay for Inhibitors of CDC-like Kinase 4 (Kinase-Glo Assay) (AID 1770); conditions: recombinant Clk4, Kinase-Glo ATP depletion luminescence; series mostly up to 66.7 µM; note: nearly all actives have a fitted effect of over 65% in size; note: potency is the fitted concentration of half-maximal effect
Dual specificity protein kinase CLK4 (Homo sapiens), sequence (Q9HAZ1 whole entry, looked up): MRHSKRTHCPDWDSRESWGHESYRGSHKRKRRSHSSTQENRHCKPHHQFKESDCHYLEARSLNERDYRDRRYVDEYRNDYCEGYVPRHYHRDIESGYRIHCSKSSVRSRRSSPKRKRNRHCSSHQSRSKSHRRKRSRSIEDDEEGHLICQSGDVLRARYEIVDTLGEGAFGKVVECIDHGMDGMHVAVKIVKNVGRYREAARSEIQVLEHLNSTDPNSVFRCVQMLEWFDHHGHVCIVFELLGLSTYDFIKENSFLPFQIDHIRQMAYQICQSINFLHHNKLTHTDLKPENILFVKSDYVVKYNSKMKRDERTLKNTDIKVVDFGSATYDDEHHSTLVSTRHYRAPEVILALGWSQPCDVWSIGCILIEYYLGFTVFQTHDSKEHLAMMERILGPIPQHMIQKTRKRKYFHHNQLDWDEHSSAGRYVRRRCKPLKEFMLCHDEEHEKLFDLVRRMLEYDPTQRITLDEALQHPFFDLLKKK
How it was run: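 Recombinant human Clk4 (25 nM) phosphorylated RS repeat peptide (100 uM) with 1 uM ATP in Tris pH 7.5/MgCl2/EGTA/DTT/Triton buffer for 4.5 h at room temperature. Residual ATP was quantified by Kinase-Glo luciferase luminescence.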

[12] = biological target: Dual specificity protein kinase CLK4 (Homo sapiens) (UniProt Q9HAZ1); experiment: qHTS Assay for Inhibitors of CDC-like Kinase 4 (ADP-Glo Assay) (AID 1771); conditions: recombinant CLK4, ADP-Glo luminescence; series mostly up to 80 µM; note: nearly all actives have a fitted effect of over 70% in size; note: potency is the fitted concentration of half-maximal effect
How it was run: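 Luminescence from ADP-Glo reports ADP produced by 25 nM Clk4 acting on 100 uM RS repeat peptide with 1 uM ATP over 1 hr at room temperature; residual ATP is depleted before ADP is converted to ATP for detection.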

[13] = biological target: Dual specificity protein kinase CLK4 (Homo sapiens) (UniProt Q9HAZ1); experiment: qHTS Assay for Inhibitors of CDC-like Kinase 4 (ADP-FP Assay) (AID 1795); conditions: Transcreener ADP fluorescence polarization; series mostly up to 50 µM; note: nearly all actives have a fitted effect of over 60% in size; note: potency is the fitted concentration of half-maximal effect
How it was run: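 Recombinant human Clk4 (6.25 nM) phosphorylated RS repeat peptide (100 uM) with 1 uM ATP in Tris pH 7.5/MgCl2/EGTA/DTT/Triton buffer for one hour. ADP was quantified by Transcreener competitive fluorescence polarization against an ADP calibration curve.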

[14] = biological target: Ubiquitin carboxyl-terminal hydrolase 1 (Homo sapiens) (UniProt O94782); experiment: Inhibitors of USP1/UAF1: Pilot qHTS (AID 504865); conditions: purified USP1/UAF1, Ub-rhodamine cleavage fluorescence; series mostly up to 54.9 µM;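 note: rhodamine fluorescence freed from ubiquitin-rhodamine substrate followed over time; top concentration of the series differs between compounds; % is set by controls: 0 for no effect and ±100 for the full control effect; nearly all actives have a fitted effect of over 35% in size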
Ubiquitin carboxyl-terminal hydrolase 1 (Homo sapiens), sequence (O94782 whole entry, looked up): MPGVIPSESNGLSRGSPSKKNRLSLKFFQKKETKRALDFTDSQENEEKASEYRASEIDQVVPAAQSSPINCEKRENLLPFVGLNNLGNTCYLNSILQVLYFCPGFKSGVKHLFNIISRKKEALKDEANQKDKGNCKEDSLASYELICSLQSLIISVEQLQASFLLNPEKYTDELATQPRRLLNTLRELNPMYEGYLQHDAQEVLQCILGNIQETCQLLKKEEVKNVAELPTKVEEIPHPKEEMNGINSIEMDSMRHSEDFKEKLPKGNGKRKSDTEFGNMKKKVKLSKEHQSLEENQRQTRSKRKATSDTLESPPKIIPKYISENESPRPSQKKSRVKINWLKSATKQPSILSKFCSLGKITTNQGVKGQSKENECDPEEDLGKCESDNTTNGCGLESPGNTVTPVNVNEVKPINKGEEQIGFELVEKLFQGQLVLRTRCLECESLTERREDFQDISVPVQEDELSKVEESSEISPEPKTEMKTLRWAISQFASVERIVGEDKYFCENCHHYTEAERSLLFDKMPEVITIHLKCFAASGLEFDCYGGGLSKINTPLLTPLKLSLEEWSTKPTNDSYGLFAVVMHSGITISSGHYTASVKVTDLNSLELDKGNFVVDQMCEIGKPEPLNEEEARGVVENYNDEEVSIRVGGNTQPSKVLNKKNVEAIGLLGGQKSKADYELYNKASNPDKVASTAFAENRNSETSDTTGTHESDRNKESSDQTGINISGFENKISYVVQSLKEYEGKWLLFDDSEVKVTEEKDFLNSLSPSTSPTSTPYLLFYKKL
How it was run: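 USP1/UAF1 complex (1nM) preincubated with compound 15 min at room temperature, then Ub-Rho substrate (150nM final) added. Fluorescence read kinetically at 480/540 nm, 6 reads every 60 seconds. Buffer: 50mM HEPES pH 7.8, 0.5mM EDTA, 0.1 mg/ml BSA, 1mM TCEP, 0.01% Tween-20.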

[15] = Primary qHTS for small molecule stabilizers of the endoplasmic reticulum resident proteome: Secreted ER Calcium Modulated Protein (SERCaMP) assay (AID 1508630); conditions: SH-SY5Y GLuc-SERCaMP (Gaussia luciferase released on ER calcium loss) secretion, thapsigargin, luminescence; series mostly up to 38.4 µM; note: % is set by controls: 0 for no effect and ±100 for the full control effect
How it was run: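 GLuc-SERCaMP-expressing SH-SY5Y cells, pretreated 16 h with compound, are challenged with thapsigargin to empty ER calcium stores; after 4 h, coelenterazine is added directly to the medium and luminescence is imaged.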

[16] = biological target: 3',5'-cyclic-AMP phosphodiesterase 4B (Homo sapiens) (UniProt Q07343); experiment: qHTS Assay for Inhibitors of PDE-IV (AID 607; active = well fitted activation curve with a large enough effect in the main read-out, with a control signal flat, not every such curve was filed as active; note: potency is the fitted concentration of half-maximal effect); conditions: HEK293 ACTOne CNG channel cells, membrane potential fluorescence; series mostly up to 22.9 µM
3',5'-cyclic-AMP phosphodiesterase 4B (Homo sapiens), sequence (Q07343 whole entry, looked up): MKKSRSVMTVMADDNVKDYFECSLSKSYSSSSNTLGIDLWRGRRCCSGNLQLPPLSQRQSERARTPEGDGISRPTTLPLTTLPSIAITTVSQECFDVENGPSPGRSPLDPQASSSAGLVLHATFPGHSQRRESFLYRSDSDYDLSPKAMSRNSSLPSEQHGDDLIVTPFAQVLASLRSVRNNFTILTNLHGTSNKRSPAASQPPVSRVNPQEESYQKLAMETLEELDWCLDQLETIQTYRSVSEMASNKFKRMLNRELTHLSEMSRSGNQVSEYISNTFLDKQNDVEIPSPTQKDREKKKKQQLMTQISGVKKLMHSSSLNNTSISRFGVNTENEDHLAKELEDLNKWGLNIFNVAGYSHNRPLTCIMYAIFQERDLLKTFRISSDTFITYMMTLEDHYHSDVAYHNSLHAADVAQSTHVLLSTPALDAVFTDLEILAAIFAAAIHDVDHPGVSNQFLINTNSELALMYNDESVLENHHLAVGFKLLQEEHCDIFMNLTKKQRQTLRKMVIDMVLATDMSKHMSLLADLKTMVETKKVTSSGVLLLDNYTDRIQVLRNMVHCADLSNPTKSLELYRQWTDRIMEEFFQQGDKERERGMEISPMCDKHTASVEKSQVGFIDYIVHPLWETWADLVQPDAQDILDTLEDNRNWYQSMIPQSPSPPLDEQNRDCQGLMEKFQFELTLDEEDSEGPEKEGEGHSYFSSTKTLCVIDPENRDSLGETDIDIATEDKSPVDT
How it was run: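 The readout is membrane depolarisation from a cAMP-sensing CNG channel, detected with a potential dye at ex 535/em 590. Cells were HEK293-derived (endogenous PDE-IV) at 1000 cells/well, titrated up to 22.9 uM final.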

[17] = biological target: Cytochrome P450 2C9 (Homo sapiens) (UniProt P11712); experiment: qHTS Assay for Inhibitors and Substrates of Cytochrome P450 2C9 (AID 883); conditions: recombinant CYP2C9, luciferin-H luminescence, 60 min; series mostly up to 57.1 µM; note: potency is the fitted concentration of half-maximal effect; nearly all actives have a fitted effect of over 60% in size
How it was run: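 Luminescent read-out of deoxyluciferin hydroxylation, normalized to 57uM sulphaphenazole (AC100). Reaction: 10nM enzyme, 100uM Luciferin-H (equal to KM), 25mM KPO4, 10 min compound preincubation, then 60 min with NADPH regeneration, both at 37C.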

[18] = NFAT Signaling Pathway (AID 444; active = well fitted curve in either direction with a large enough effect, not every such curve was filed as active); conditions: Jurkat NFAT-bla M1, carbachol, beta-lactamase ratio, 5 h; at 7.69 µM (top of the series) unless noted
How it was run: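 Read-out: CCF4 FRET ratio (460 nm/530 nm) after 1 h RT dye loading, used for %activity and AC50 from titration series. Cells: Jurkat NFAT-β-lactamase/M1 line, treated with compound plus 1 uM carbachol for 5 h, 37 °C.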

c1cncc(-c2nc(NCc3cccs3)c3ccccc3n2)c1
inactive: Potency [1] > 11.4 µM | activity change, negative = inhibition [2] -18.5% | activity, negative = inhibition [4] 1.18% | Potency [5] > 46 µM | Potency [6] > 46 µM | Potency [7] | Potency [9] | Potency [14] | outcome [15]
active: Potency [3] 0.316 µM | Potency [8] 2 µM | Potency [10] 6.31 µM | Potency [11] 1.58 µM | Potency [12] 1.26 µM | Potency [13] 2 µM

CNc1ncnc2ccc(-c3cccc(OC)c3)cc12
active: Potency [3] 0.501 µM | Potency [17] 0.501 µM | Potency [11] 0.501 µM | Potency [12] 0.501 µM | Potency [13] 0.282 µM
inactive: Potency [1] > 11.4 µM | activity change, negative = inhibition [2] -19.8% | activity, negative = inhibition [4] -20.2% | Potency [5] > 46 µM | Potency [6] > 46 µM | Potency [7] | Potency [16] | Potency [14] | outcome [15]

O=c1c(-c2ccc(Cl)cc2)nc2cnc(N3CCOCC3)nc2n1CCc1ccccc1
inactive: Potency [1] > 11.4 µM | Potency [5] > 9.22 µM | Potency [6] > 46 µM | Potency [7] | Potency [16] | Potency [8] | Potency [11] | Potency [12] | Potency [13] | Potency [14] | outcome [15]
active: activity change, negative = inhibition [2] 87.9% [activator] | Potency [3] 2 µM | activity change, negative = inhibition [18] 112% [activator] | Potency [9] 15.8 µM

CCNc1ncc2nc(-c3ccccc3)c(=O)n(CCOC)c2n1
active: Potency [3] 3.16 µM | Potency [10] 3.16 µM
inactive: Potency [1] > 11.4 µM | activity change, negative = inhibition [2] 22.2% | activity change, negative = inhibition [18] 22.8% | Potency [5] > 9.22 µM | Potency [6] > 46 µM | Potency [7] | Potency [16] | Potency [9] | Potency [11] | Potency [12] | Potency [13] | Potency [14] | outcome [15]

Cc1cnc(CNc2nc(-c3ccccc3C(F)(F)F)nc3ccccc23)cn1
active: Potency [3] 12.6 µM | Potency [8] 5.01 µM
inactive: Potency [1] > 11.4 µM | activity change, negative = inhibition [2] -16.3% | activity change, negative = inhibition [18] 12.8% | activity, negative = inhibition [4] -2.08% | Potency [5] > 46 µM | Potency [6] > 46 µM | Potency [7] | Potency [16] | Potency [9] | Potency [11] | Potency [12] | Potency [13] | outcome [15]

COCCn1c(=O)c(-c2ccc(F)cc2)nc2cnc(N(C)C)nc21
inactive: Potency [1] > 11.4 µM | activity change, negative = inhibition [2] -1.02% | activity change, negative = inhibition [18] 10.7% | Potency [5] > 9.22 µM | Potency [6] > 46 µM | Potency [11] | Potency [12] | Potency [13] | Potency [14] | outcome [15]
active: Potency [3] 2 µM | Potency [16] 1.58 µM

Source: PubChem BioAssay (NCATS)
